In PubChem BioAssay AID504727 (Broad Institute, 2011) one finds AC50 data, which are given here for 38 molecules.

SMILES strings stand for the structures. The source made the active and inactive calls.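 How the source made its calls: active means fitted half-maximal concentration AC50 at or below ten times the highest valid tested dose, with signal falling as DNA is displaced (actives reach about 34 µM in these data); inconclusive means flat fit at moderate signal loss, or poor fit quality; inactive means the rest, including signal rising instead of falling.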

This assay in a line: DNA intercalators displacing acridine orange, dose response, artefact control for KSHV LANA DNA-binding inhibitor project, biochemical, fluorescence polarization, cherry-picked samples, set 2 (AID 504727). The settings on record: AC50: Acridine orange-DNA displacement; series mostly up to 35 µM. A general note: Polarisation of emitted light reports the rotation of a fluorescent probe.
Consider `NC(=O)C1(N2CCCCC2)CCN(Cc2ccc(Br)cc2)CC1`, for which the AC50 (as a rule, the concentration giving half of the maximal activity seen) was “inactive”.

Turning to `O=C1CCCC2=C1C(c1ccc(O)c(O)c1)Nc1ccc3ncccc3c12` (stereo not drawn), the AC50 entry is “inactive”.

Consider `Cc1ccc(N(C)C(=O)C2CCCN2S(=O)(=O)c2ccc3c(c2)n(C)c(=O)c(=O)n3C)cc1` (stereo not drawn), for which the AC50 result was “inactive”.

For the molecule `Cc1nn(CC(=O)c2ccc(Br)s2)c(C)c1[N+](=O)[O-]`, the AC50 entry is “inactive”.

On to `O=S(=O)(O)c1cc(O)c2ccc(Nc3ccccc3)cc2c1`, for which the AC50 entry was “inactive”.

Consider `Oc1ccc2nnc3c(Br)cnn3c2c1`, for which the AC50 is 8.34 µM (active).

Turning to `CCc1noc(C)c1C(=O)N1CCCC(N2CCN(c3ccc(F)cc3)CC2)C1` (stereo not drawn), the AC50 entry was “inactive”.

For `Cn1c(Cl)c(C(=O)Nc2ccc(Cl)cc2)c2ccccc21`, the AC50 result was “inactive”.

Regarding `O=C(O)C1(c2ccccc2)CCN(S(=O)(=O)c2ccc(Cl)s2)CC1`, the AC50 result was “inactive”.

Consider `CCCN(CCC)C(=O)C1c2ccccc2Oc2ccccc21`, for which the AC50 result was “inactive”.

On to `COc1ccc(C2c3ccc(O)cc3Oc3ncn(CCCO)c(=N)c32)cc1OC` (stereo not drawn), for which the AC50 entry is “inactive”.

As for `CCN(CC(=O)Nc1ccc(OC)cc1)C(=O)c1cc([N+](=O)[O-])ccc1N1CCOCC1`, the AC50 result was “inactive”.

For the molecule `O=C(CC1CCCC1)N1CCN(S(=O)(=O)c2ccccc2)CC1`, the AC50 entry is “inactive”.

As to `O=C(CCNc1ccc(Cc2ccncc2)cc1)c1cccc([N+](=O)[O-])c1`, the AC50 entry is “inactive”.

For the molecule `CCN(C(=O)COC(=O)CNS(=O)(=O)c1ccc(SC)c([N+](=O)[O-])c1)C1CCCCC1`, the AC50 result was “inactive”.

`CCOC(=O)c1c(C)n(C)c2ccc(OCCN(C)C)cc12`: the AC50 result is “inactive”.

`O=C(O)COc1ccc2c(c1)O/C(=C\c1ccco1)C2=O`: the AC50 result is “inactive”.

With `O=C(CCn1c(=S)oc2ccccc21)N1CCN(c2ccc(F)cc2)CC1`, the AC50 entry was “inactive”.

Turning to `Cc1cc(NC(=O)CSc2nnc(COc3cccc(C)c3C)n2C)no1`, the AC50 entry was “inactive”.

In the case of `O=C(O)CCCCCn1c(SCC(=O)c2ccc(O)c(O)c2)nc2ccsc2c1=O`, the AC50 was 23.8 µM (active).

With `Cc1cc(S(=O)(=O)NC2CCN(Cc3ccccc3)CC2)c(C)cc1Cl`, the AC50 entry was “inactive”.

As to `Cc1ccsc1/C=N/NC(=O)Cc1ccc(Cl)cc1`, the AC50 entry is “inactive”.

On to `COc1ccc(C2(CNC(=O)CCC(=O)O)CCCC2)cc1OC`, for which the AC50 entry was “inactive”.

In the case of `CCOC(=O)c1ccc[n+](CC(=O)c2ccc(OC)cc2)c1`, the AC50 result was “inactive”.

In the case of `Nc1ccc2nc3c(=O)[nH]c(=S)[nH]c3nc2c1`, the AC50 was 3.69 µM (active).

Regarding `Cc1ccc(N=Nc2c(O)[nH]c3ccc(F)cc23)cc1`, the AC50 entry is “inactive”.

As for `O=C(O)c1ccc2c(c1)C(=O)/C(=C\c1ccco1)C2=O`, the AC50 entry was “inactive”.

Regarding `CCN(CC)CCCNc1ccc2ncn3c4ccc(O)cc4c(=O)c1c23`, the AC50 is 6.91 µM (active).

As for `COc1cccc(/C=N/NC(=O)C(=O)NCc2cccnc2)c1O`, the AC50 result was “inactive”.

Regarding `Clc1ccc(C2=CC(c3ccco3)n3ncnc3N2)cc1` (stereo not drawn), the AC50 entry is “inactive”.

Consider `CN(C)/C=C1\C=C2C(=O)c3ccccc3N2C1=O`, for which the AC50 is 0.065 µM (active).

`Cc1nc(Cl)c2c(n1)NC1=C(O2)C(=O)CCC1`: the AC50 was 11.1 µM (active).

For `Cc1ccc(-c2nnn(CC(=O)NC3CCN(Cc4ccccc4)CC3)n2)cc1`, the AC50 entry was “inactive”.

As for `CCCC1(C2CCCC2)NC(=O)NC1=O` (stereo not drawn), the AC50 result is “inactive”.

For the molecule `CC(=O)N/C(=C/c1ccc(OS(=O)(=O)c2ccc(C)cc2)cc1)C(=O)Nc1ccc(C(=O)O)cc1`, the AC50 result is “inactive”.

Turning to `COc1ccc(NS(=O)(=O)c2ccc(C)c(C(=O)N(C)Cc3ccc(OC)cc3OC)c2)cc1`, the AC50 entry was “inactive”.

For `COc1ccc(NC(=O)CO/N=C2/CCCc3nonc32)c(OC)c1`, the AC50 result was “inactive”.

As to `COc1cccc2[nH]c(C(=O)NC(C)c3ccccc3)cc12` (stereo not drawn), the AC50 result is “inactive”.
